Reference: PubChem BioAssay (NCATS)
Results filed as inconclusive are left out. Activity calls are given as the source filed them. The call rests on the fitted dose curve; in most records, active means well fitted cell-killing curve with a large enough effect; inconclusive means small, poorly fitted or top-dose-only effect, or effect the other way; inactive means no such curve, though single readings can be large or run the other way.

Assay: Quantitative High-Throughput drug screen in 47 multiple myeloma cell lines against the NCATS MIPE library collection: PCM6_Riken cell viability assay (AID 1919870); further: nearly all actives have a fitted effect of over 30% in size
Conditions: CellTiter-Glo ATP, 48 h; series mostly up to 45.8 µM; viability (% of control): at the top concentration
Description: PI: Beverly A. Mock Ph.D.
Laboratory of Cancer Biology and Genetics,
Center for Cancer Research, National Cancer Institute,
National Institute of Health, Bethesda, Maryland
Drug resistance and disease progression are common in multiple myeloma (MM) patients, underscoring the need for new therapeutic combinations. […] We hypothesized that effective combinations would reduce MYC expression and enhance p16 activity. […] These preclinical data identify potentially useful drug combinations for evaluation in drug-resistant MM and reveal potential mechanisms of combined drug sensitivity.
Described herein is the primary MIPE qHTS used to cherrypick compounds. Validated compounds were then further tested for potential synergistic activiy.
[1] Peat TJ, Gaikwad SM, Dubois W, Gyabaah-Kessie N, Zhang S, Gorjifard S, Phyo Z, Andres M, Hughitt VK, Simpson RM, Miller MA, Girvin AT, Taylor A, Williams D, D'Antonio N, Zhang Y, Rajagopalan A, Flietner E, Wilson K, Zhang X, Shinn P, Klumpp-Thomas C, McKnight C, Itkin Z, Chen L, Kazandijian D, Zhang J, Michalowski AM, Simmons JK, Keats J, Thomas CJ, Mock BA. Drug combinations identified by high-throughput screening promote cell cycle transition and upregulate Smad pathways in myeloma. Cancer Lett. 2023 Aug 1;568:216284. doi: 10.1016/j.canlet.2023.216284. Epub 2023 Jun 24. PMID: 37356470; PMCID: PMC10408729.
SEQUENCE No. (e.g., 1, 2, 3, etc.); […] (e.g., Cells, Incubation, Reagent, etc.); VALUE and DESCRIPTION.
1; Cells; 5 uL; white, solid bottom 1536-well Greiner assay plate.
2; Compounds; 23 nL; Kalypsis pin tool (Wako USA) equipped with a 1536-well pin head to transfer to the assay plates.
3; Incubation; 48 hours; 37C incubation.
4; Reagent;5uL; CellTiter Glo (Promega).
5; Detector; 425V; Luminescence; Viewlux PerkinElmer.
NOTES (numbers refer to Sequence numbers above)
1. The cell-based screening methods employed in this study were like those previously published. Briefly, the corresponding myeloma cell lines were screened in 1,536-well plates with 500 cells, 5-uL per well for inhibition of cell viability (assessed by measuring ATP levels with CellTiterGlo).
2. NCATS MIPE 4.0 library of approved and investigational drugs were added using the Kalypsis pin tool. Wells treated with DMSO only for 100% viability and media only for 0% viability were used as controls.
3. The assay plates were covered and incubated for 48 hours in a 37C, 5% CO2 incubator with controlled humidity.
4. After 48 hours, CellTilter-GloTM luminescent substrate mix (Promega) reagent was added to the assay plate and plates we incubated for 5 min at room temperature.
5. Signal was measured as median relative luminescence units on a ViewLux (PerkinElmer) multiplate reader.
[1] Heske CM, Davis MI, Baumgart JT, Wilson K, Gormally MV, Chen L, Zhang X, Ceribelli M, Duveau DY, Guha R, Ferrer M, Arnaldez FI, Ji J, Tran HL, Zhang Y, Mendoza A, Helman LJ, Thomas CJ. Matrix Screen Identifies Synergistic Combination of PARP Inhibitors and Nicotinamide Phosphoribosyltransferase (NAMPT) Inhibitors in Ewing Sarcoma. Clin Cancer Res. 2017 Dec 1;23(23):7301-7311. doi: 10.1158/1078-0432.CCR-17-1121. Epub 2017 Sep 12. PMID: 28899971; PMCID: PMC6636827.
Potency means the concentration at half of the fitted maximal effect.

Compound | viability (% of control) | Potency
CO[C@H]1O[C@@H]2O[C@@]3(C)CC[C@@H]4[C@@H](C)CC[C@@H]([C@H]1C)[C@@]24OO3 | 115% (inactive) | 
Cc1ccc2c(c1)c1c(n2CCc2ccc(C)nc2)CCN(C)C1 | 101% (inactive) | 
CCNC(=O)c1noc(-c2cc(C(C)C)c(O)cc2O)c1-c1ccc(CN2CCOCC2)cc1 |  | 0.0526 µM (active)
CC(C)C[C@H](NC(=O)c1cc2ccccc2s1)C(=O)N1CCN(C(=O)[C@H](CO)NS(=O)(=O)c2ccc(Cl)cc2Cl)CC1 |  | 23.5 µM (active)
CC[C@H]1OC(=O)[C@H](C)[C@@H](O[C@H]2C[C@@](C)(OC)[C@@H](O)[C@H](C)O2)[C@H](C)[C@@H](O[C@@H]2O[C@H](C)C[C@H](N(C)C)[C@H]2O)[C@](C)(O)C[C@H](C)C(=NOCOCCOC)[C@H](C)[C@@H](O)[C@]1(C)O | 102% (inactive) | 
CC(C)(CO)[C@@H](O)C(=O)NCCC(=O)O |  | 16.6 µM (active)
CC1(C)C(N(O)C(=O)Nc2ccc(Cl)cc2)N(c2ccc(Cl)cc2)C(=O)N1CC(=O)NN=CC=Cc1ccc([N+](=O)[O-])o1 (stereo not given) |  | 9.35 µM (active)
Clc1ccc(COC(Cn2ccnc2)c2ccc(Cl)cc2Cl)c(Cl)c1 (stereo not given) |  | 20.9 µM (active)
C#CCN(C)CC1=Cc2ccccc2Oc2ccccc21 | 89.5% (inactive) | 
CC(C)(OCc1nn(Cc2ccccc2)c2ccccc12)C(=O)O | 114% (inactive) | 
CN1CC(=O)NC1=NC(=O)Nc1cccc(Cl)c1 |  | 23.5 µM (active)
O=C(c1ccc(F)c(F)c1Nc1ccc(I)cc1F)N1CC(O)([C@H]2CCCCN2)C1 |  | 16.6 µM (active)
CCCCC(F)(F)[C@@]1(O)CC[C@H]2[C@H](CC(=O)[C@@H]2CCCCCCC(=O)O)O1 | 110% (inactive) | 
CCN(CCO)CCCOc1ccc2c(Nc3cc(CC(=O)Nc4cccc(F)c4)[nH]n3)ncnc2c1 | 86.4% (inactive) | 
O[C@@H](COc1cccc2ncccc12)CN1CCN(C2c3ccccc3[C@@H]3[C@H](c4ccccc42)C3(F)F)CC1 (stereo not given in full) |  | 10.5 µM (active)
CC1CNc2c(cccc2S(=O)(=O)N[C@@H](CCCN=C(N)N)C(=O)N2CC[C@@H](C)C[C@@H]2C(=O)O)C1 (stereo not given in full) | 113% (inactive) | 
C[C@H]1O[C@@H](n2cc(F)c(=O)[nH]c2=O)[C@H](O)[C@H]1O |  | 8.33 µM (active)
CCC(C)SSc1ncc[nH]1 (stereo not given) |  | 7.43 µM (active)
N#CC1(c2cccc(C(=O)Nc3cc(Oc4ccc5nc(NC(=O)C6CC6)sc5n4)ccc3F)c2Cl)CC1 |  | 14.8 µM (active)
COc1cc2ncnc(Nc3cc(Br)c(O)c(Br)c3)c2cc1OC |  | 0.0332 µM (active)

Compound | viability (% of control) | Potency
COc1cc2ncn(-c3cc(OCc4ccccc4S(C)(=O)=O)c(C#N)s3)c2cc1OC | 116% (inactive) | 
Cc1ccc(C(=O)N(CCCN)[C@@H](c2nc3cc(Cl)ccc3c(=O)n2Cc2ccccc2)C(C)C)cc1 |  | 5.26 µM (active)
OC(c1cc(C(F)(F)F)nc2c(C(F)(F)F)cccc12)C1CCCCN1 (stereo not given) |  | 13.2 µM (active)
COc1cc2nccc(Oc3ccc(NC(=O)Nc4ccc(F)cc4F)c(F)c3)c2cc1OC | 113% (inactive) | 
N[C@@H](CC(=O)N1CCn2c(nnc2C(F)(F)F)C1)Cc1cc(F)c(F)cc1F | 126% (inactive) | 
Cc1ccc(NC(=O)Nc2cc(C(F)(F)F)ccc2F)cc1Nc1ccc2c(c1)NC(=O)C2=Cc1ccc[nH]1 |  | 3.32 µM (active)
C=CC[N+]1([C@H]2C[C@H]3[C@@H]4CC[C@H]5C[C@H](O)[C@@H](N6CCOCC6)C[C@]5(C)[C@@H]4CC[C@]3(C)[C@H]2OC(C)=O)CCCC1 | 121% (inactive) | 
O=C(c1ccc(C=Cc2n[nH]c3ccccc23)cc1)N1CCNCC1 |  | 16.6 µM (active)
O=C(Nc1ncc(SCCN2CCCC2)s1)[C@]1(c2ccc(S(=O)(=O)C3CC3)cc2)C[C@@H]1C1CCCCC1 |  | 8.33 µM (active)
C=C1c2cccc(O)c2C(O)=C2C(=O)[C@@]3(O)C(O)=C(C(N)=O)C(=O)[C@@H](N(C)C)[C@@H]3[C@@H](O)[C@H]12 |  | 16.6 µM (active)
CC(C)CN(C[C@@H](O)[C@H](Cc1ccccc1)NC(=O)O[C@H]1CO[C@H]2OCC[C@H]21)S(=O)(=O)c1ccc(N)cc1 |  | 4.69 µM (active)
CC(=O)OCC(=O)[C@@]12OC(C)(C)O[C@H]1C[C@H]1[C@@H]3C[C@H](F)C4=CC(=O)C=C[C@]4(C)[C@@]3(F)[C@@H](O)C[C@@]12C | 103% (inactive) | 
CCCCC(C=O)NC(=O)C(CC(C)C)NC(=O)OCc1ccccc1 (stereo not given) | 101% (inactive) | 
Cc1ccc(S(=O)(=O)OCC(=O)Nc2ccc(C(=O)O)c(O)c2)cc1 |  | 20.9 µM (active)
OC1CCC(Nc2ncc3nc(Nc4c(F)cc(F)cc4F)n([C@@H]4CCOC4)c3n2)CC1 (stereo not given in full) |  | 18.7 µM (active)
O=C(CC12CC3CC(CC(C3)C1)C2)Nc1cccc2nc(NCCNCCO)ccc12 |  | 7.43 µM (active)
Cc1csc(-c2nnc(Nc3ccc(Oc4ncccc4-c4ccnc(N)n4)cc3)c3ccccc23)c1 |  | 20.9 µM (active)
CC(C)CNc1ccnc(NCc2csc(-c3ccccc3)n2)n1 |  | 14.8 µM (active)
Cc1ccc2c(=O)c3cccc(CC(=O)O)c3oc2c1C |  | 23.5 µM (active)
CN(C)CCCNC(=O)c1ccc(-c2cc(O)c3ncccc3c2)cc1 | 88.1% (inactive) | 
